From PubChem BioAssay
nsP2pro inh: Primary qHTS for inhibitors of NSP2Pro chikungunya virus (CHIKV); Potency, µM (highest dose often 24.9 µM), for the others: at the highest dose activity change, negative = inhibition, actives largely listed as inhibitors; FRET peptide cleavage, nsP2pro, fluorescence 1 h; AID 1964107, 2024; 31,000 tested, 1.1% active; Polyprotein P1234 (Chikungunya virus (strain S27-African prototype)), Q8JUX6; also: nearly all actives have a fitted effect of over 60% in size
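Recombinant nsP2pro (150 nM) was preincubated with compound 15 min at room temperature in 10 mM Tris-HCl pH 8.0, 0.01% Tween 20. Peptide 2 FRET substrate (2.5 uM) was then added and fluorescence read after 1 h. Seven-point series, up to 25 uM.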
CHIKV nsP2 cell: Secondary cell base assay for inhibitors of NSP2Pro Chikungunya virus (CHIKV). AID 1964100, 2024. 450 tested, 10% active. Potency, µM (titrated, usually from 51.1 µM), inactives show at the top dose activity change, negative = inhibition, usual class: inhibitors. cell-based CHIKV nsP2 protease reporter assay. shares compounds with nsP2pro inh; also: nearly all actives have a fitted effect of over 70% in size
CHIKV NSP2 FL: Selectivity profile for inhibitors of NSP2Pro chikungunya virus (CHIKV): Full length NSP2 enzyme counterscreen (CHIKV-NSP2); Potency, µM (doses to about 50.7 µM), without a hit: at the top dose activity change, negative = inhibition, hits mostly inhibitors; AID 1964101, 2024; 410 tested, 39% active; shares compounds with nsP2pro inh; Full-length CHIKV NSP2 protease enzymatic counterscreen; also: nearly all actives have a fitted effect of over 65% in size
Furin counter: Selectivity profile for inhibitors of NSP2Pro chikungunya virus (CHIKV): Human furin counterscreen | shares compounds with nsP2pro inh | Recombinant human furin enzymatic counterscreen, fluorogenic substrate | Potency, µM (highest dose often 50.6 µM), inactives show at the highest dose activity change, negative = inhibition, hits mostly inhibitors | 410 tested, 6% active
NS23 peptide cs: Selectivity profile for inhibitors of NSP2Pro chikungunya virus (CHIKV): Endogenous NS2/3 peptide Counterscreen; Purified CHIKV nsP2 protease, endogenous NS2/3 peptide cleavage; 410 tested, 34% active; Potency, µM (top dose mostly 51 µM), without a hit: top-dose activity change, negative = inhibition, actives largely listed as inhibitors; shares compounds with nsP2pro inh; also: nearly all actives have a fitted effect of over 55% in size
Papain counter: Selectivity profile for inhibitors of NSP2Pro chikungunya virus (CHIKV): Papain Counterscreen; shares compounds with nsP2pro inh; purified papain protease activity, enzymatic inhibition; Potency, µM (top dose mostly 51 µM), inactives show top-dose activity change, negative = inhibition, actives largely listed as inhibitors; 410 tested, 5% active; AID 1964104, 2024
Target sequence (P00784 whole entry, looked up): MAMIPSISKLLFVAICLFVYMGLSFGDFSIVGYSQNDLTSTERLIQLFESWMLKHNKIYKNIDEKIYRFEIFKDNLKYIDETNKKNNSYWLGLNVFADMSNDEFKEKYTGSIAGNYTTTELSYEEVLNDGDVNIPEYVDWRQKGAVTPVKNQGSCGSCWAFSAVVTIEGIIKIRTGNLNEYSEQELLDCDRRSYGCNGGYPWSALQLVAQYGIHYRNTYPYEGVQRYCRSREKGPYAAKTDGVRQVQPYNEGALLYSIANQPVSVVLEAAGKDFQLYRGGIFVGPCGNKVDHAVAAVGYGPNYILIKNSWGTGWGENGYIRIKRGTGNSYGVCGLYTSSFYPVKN
nsP2pro conf qHTS: Confirmatory qHTS for inhibitors of NSP2Pro chikungunya virus (CHIKV). shares compounds with nsP2pro inh. CHIKV nsP2 protease enzymatic activity, qHTS. Potency, µM (series often up to 25.5 µM), for the others: at the top dose activity change, negative = inhibition, usual class: inhibitors. 410 tested, 43% active. AID 1964105, 2024; also: nearly all actives have a fitted effect of over 75% in size
HCV NS3 counter: Selectivity profile for inhibitors of NSP2Pro chikungunya virus (CHIKV): NS34A-HCV Counterscreen; HCV NS3/4A protease biochemical counterscreen; Potency, µM (series often up to 50.9 µM), hits mostly inhibitors; shares compounds with nsP2pro inh; 410 tested, 20% active; also: nearly all actives have a fitted effect of over 55% in size
The depositor's hits bear a star; i = inactive; ? = inconclusive; ! = not active in a repeat; [ ] = remark or other dose. This is one part of a sample in which hits are shown more often than they occur. Calls follow the shape of the full dose curve. % is scaled to controls: 0 for no effect and ±100 for the full control effect; potency is read from the fitted curve at half-maximal effect.

SMILES	nsP2pro inh	others
O=C(NC1CCCc2c1cnn2-c1ccc(F)cc1F)c1ccccn1 (configuration not stated)	7.94µM*!	CHIKV nsP2 cell=9.1%;CHIKV NSP2 FL=-2.3%;Furin counter=-1.0%;NS23 peptide cs=14.5%;Papain counter=-5.0%;nsP2pro conf qHTS=11.8%;HCV NS3 counter=i
COc1ccc(C[C@H](C)NC[C@@H](O)c2ccc(O)c(NC=O)c2)cc1	12.0%
CS(=O)(=O)c1ccc(C(=O)OCC(=O)N2Cc3ccccc3C2)cc1[N+](=O)[O-]	3.5%
CCC[C@@H]1CN(C(=O)CNS(=O)(=O)c2cccs2)C[C@H]1NC(C)=O	-7.6%
COc1ccc(-n2c(C)cc(-c3nnc4n3CCCCC4)c2C)cc1	-27.6%
C(#Cc1cccc(CN2CCOCC2)c1)CCN1CCCCC1	9.88µM*	CHIKV nsP2 cell=5.8%;CHIKV NSP2 FL=?;Furin counter=-11.8%;NS23 peptide cs=?;Papain counter=-9.7%;nsP2pro conf qHTS=?;HCV NS3 counter=i
CCCc1ccc(-c2csc(NC(=O)c3ccncc3NS(=O)(=O)c3ccc(C)cc3)n2)cc1	-10.6%
CCC(=O)OC1(C(=O)CCl)C(C)CC2C3CC(F)C4=CC(=O)C=CC4(C)C3(F)C(O)CC21C (configuration not stated)	4.6%
CC(C)[C@H]1CC[C@H](C)C[C@H]1O	0.9%
Cc1ccc(-c2cc(C(=O)N3CC[S+](=O)([O-])CC3)c3ccccc3n2)cc1C	4.9%
Clc1cc(Cl)c(OCC#CI)cc1Cl	4.42µM*	CHIKV nsP2 cell=?;CHIKV NSP2 FL=7.11µM*;Furin counter=8.96µM*;NS23 peptide cs=5.04µM*;Papain counter=-18.3%[17.2 µM];nsP2pro conf qHTS=2.19µM*;HCV NS3 counter=i
CN1CCc2[nH]cnc2C12CCN(C(=O)Cc1ccc(F)cc1Cl)CC2	-3.4%
Cc1cccc(-c2noc(CCCC(=O)NCc3ccco3)n2)c1	-28.2%
CCOC(=O)Nc1ccc(NCc2c(C)cc(C)cc2C)cc1N	?	CHIKV nsP2 cell=?;CHIKV NSP2 FL=-2.2%;Furin counter=-9.0%;NS23 peptide cs=?;Papain counter=-14.8%;nsP2pro conf qHTS=-37.2%;HCV NS3 counter=i
COCCOC1CN(C2CCN(S(C)(=O)=O)CC2)C12CCCCC2 (configuration not stated)	i
COc1ccccc1N1CCN(C(c2ccc(Cl)cc2)c2nnc(-c3cccc(F)c3)o2)CC1 (configuration not stated)	-12.8%
O=C(Nc1cnc(N2CCC(N3CCCCC3)CC2)c(C(=O)O)c1)c1ccc(Br)cc1	3.98µM*	CHIKV nsP2 cell=-1.9%;CHIKV NSP2 FL=4.11µM*;Furin counter=?;NS23 peptide cs=16.3µM*;Papain counter=-7.0%;nsP2pro conf qHTS=7.98µM*;HCV NS3 counter=4.11µM*
CCCCC(=O)O	-3.8%
Cc1ccccc1-c1noc(-c2cccnc2NCc2ccco2)n1	-27.5%
Cc1ccccc1CN1CCOc2cc([S+](=O)([O-])Nc3cccnc3)ccc2C1	i
CN(CCCN1c2ccccc2CCc2ccccc21)C(=O)C1CNCCO1 (configuration not stated)	-10.7%
O=C1COCC2(CN(c3ccc(C(F)(F)F)cn3)C2)CN1c1ccc(F)cc1	-10.7%[39.2 µM]
COc1ccc(S(=O)(=O)Nc2cnccc2C(=O)Nc2nc(-c3ccccc3)cs2)cc1	0.1%
COC(=O)c1c(NC(=O)/C(C#N)=C/c2ccccc2)sc2c1C(C(=O)OC)CC2 (configuration not stated)	0.5%
O=C([C@@H]1C[C@H](F)CN1S(=O)(=O)Cc1ccccc1Cl)N1CCCCC1	-7.3%
SMILES	nsP2pro inh	others
COc1ccc(CN2CCCC3(C2)CN(C)C(=O)O3)cc1C(=O)O (configuration not stated)	-4.7%
COc1ccc(-c2ccc(CNc3ccc(N4CCN(C(=O)OC(C)(C)C)CC4)cc3)o2)cc1	i
COc1c2cc(c(O[C@@H]3O[C@H](CO)[C@@H](O)[C@H](O)[C@H]3O)c1OC)CCCCC(O)CCc1ccc(O)c-2c1 (some centres not stated)	62.8%[10 µM]
O=S(=O)(Nc1ccc(O)c2ncccc12)c1ccccc1F	-29.1%
O=C(CCN1CCN(C(=O)OCc2cc(Cl)cc(Cl)c2)CC1)c1ccc2[nH]c(=O)oc2c1	0.988µM*!	CHIKV nsP2 cell=-2.4%;CHIKV NSP2 FL=16.3µM*;Furin counter=-3.3%;NS23 peptide cs=?;Papain counter=-20.9%;nsP2pro conf qHTS=6.34µM*;HCV NS3 counter=i
COc1ccc(-c2nc3ccccc3s2)cc1OC	i
Cc1ccc(-c2cc3n(n2)CCCN(C(=O)CCN2C(=O)NC(C)(C)C2=O)C3)cc1C	i
CC[N+]1(C)C2CC(OC(=O)[C@H](CO)c3ccccc3)CC1[C@@H]1O[C@H]21 (some centres not stated)	7.4%
C=CC(=O)N1CCC([C@@H]2CCNc3c(C(N)=O)c(-c4ccc(Oc5ccccc5)cc4)nn32)CC1	-5.3%
CCOc1cc(C)c(CN2CCCC(O)(CN(C)C)C2)cc1C(C)C (configuration not stated)	i
Cc1cc(-c2nnc3n2CCCCC3)c(C)n1-c1cccc2ccccc12	-13.0%
O=C(c1cccc(OC2CN(C3CCCC3)C2)c1)N1CCCC1	0.7%
OCc1ccc(-c2ccc3ncnc(NCc4nccs4)c3c2)o1	8.91µM*	CHIKV nsP2 cell=?;CHIKV NSP2 FL=10.3µM*;Furin counter=-13.2%;NS23 peptide cs=20.6µM*;Papain counter=17.1%;nsP2pro conf qHTS=?;HCV NS3 counter=3.66µM*
COc1ccc(-c2nc(-c3ccccc3)c(NCc3ccccc3)o2)cc1	7.2%[5.1 µM]
COc1ccc([N+](=O)[O-])c(S(=O)(=O)c2ccccc2)n1	2.24µM*	CHIKV nsP2 cell=1.83µM*;CHIKV NSP2 FL=13µM*;Furin counter=?;NS23 peptide cs=3.26µM*;Papain counter=-11.6%;nsP2pro conf qHTS=5.65µM*;HCV NS3 counter=?
